TDP43 rescue = rescues yeast growth from TDP-43 toxicity; AID 652104; TDP-43 expressing yeast growth rescue, BacTiter-Glo, 24 h; 1.8% of 410,000 active; Potency, µM (top dose mostly 46.1 µM), for the others: top-dose growth rescue (activation), usual class: activators; also: % of control where 0% means no effect; nearly all actives have a fitted effect of over 50% in size
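In this qHTS, compounds that restore growth of yeast expressing TDP-43 appear as activators. Cells (OD600=0.02, galactose medium, raffinose-pregrown) are incubated with compound 24 hr at 30 deg C and growth is quantified by BacTiter-Glo.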
aSyn rescue = rescues yeast growth from alpha-synuclein toxicity; Potency, µM (titrated, usually from 46.1 µM), for the others: at the top dose growth rescue (activation), hits mostly activators; 0.14% of 370,000 active; AID 652106; Yeast expressing alpha-synuclein, growth rescue, BacTiter-Glo, 24 h; also: % of control where 0% means no effect; nearly all actives have a fitted effect of over 65% in size
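Rescue of yeast growth: cells expressing toxic alpha-synuclein, induced in galactose at OD600 0.02, incubated with compound 24 h at 30 C. ATP luminescence quantified growth; inhibitors of toxicity appear as activators.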
FUS suppressor = rescues growth of FUS-expressing yeast; S. cerevisiae FUS-expressing, growth rescue, OD600, 24 h; Potency, µM (top dose mostly 76.6 µM), actives largely listed as activators; 0.24% of 390,000 active;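 also: plate controls were DMSO vehicle for no effect and reference control for full effect; nearly all actives have a fitted effect of over 55% in size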
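Yeast expressing FUS under galactose induction, OD 0.005 in 2% galactose medium; compounds in a dilution series, 24 h at 30C. Growth rescue by absorbance at 600 nm; CP55940 positive control, DMSO negative.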
TSG101-PTAP inh = blocks PTAP/TSG101 interaction to inhibit HIV-1 budding. Q99816. Fluorescence polarization, FITC-PTAP peptide / Tsg101 binding. Potency, µM (titrated, usually from 115 µM), for the others: at the highest dose activity change, negative = inhibition, usual class: inhibitors. 340,000 tested, under 10 active; active = well fitted inhibition curve with a large enough effect in the main read-out, with a control signal flat, not every such curve was filed as active; inconclusive = small, poorly fitted or top-dose-only effect, or effect the other way, or a change in a side signal; inactive = no such curve, though single readings can be large or run the other way; also: % of control where 0% means no effect
Target sequence (Q99816 whole entry, looked up): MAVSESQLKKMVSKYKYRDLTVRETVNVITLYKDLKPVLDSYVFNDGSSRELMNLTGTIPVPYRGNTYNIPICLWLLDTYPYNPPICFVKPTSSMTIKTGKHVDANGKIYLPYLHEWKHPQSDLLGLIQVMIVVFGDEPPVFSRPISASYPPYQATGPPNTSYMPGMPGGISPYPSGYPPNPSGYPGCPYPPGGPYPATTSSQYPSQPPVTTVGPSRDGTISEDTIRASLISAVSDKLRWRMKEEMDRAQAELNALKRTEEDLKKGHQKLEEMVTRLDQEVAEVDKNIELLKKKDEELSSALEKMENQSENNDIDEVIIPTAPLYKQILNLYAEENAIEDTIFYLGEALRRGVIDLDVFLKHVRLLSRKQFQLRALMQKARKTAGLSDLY
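Fluorescence polarization binding of Tsg101 binding domain (10 uM final) to FITC-labeled PTAP peptide (50 nM final) in HEPES pH 7.5 buffer with NaCl, Tween 20, EDTA, TCEP. Compounds added before peptide; binding 20 min at RT.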
Abeta yeast res = A-beta toxicity reversal in yeast | Potency, µM (doses to about 46.1 µM), usual class: activators | AID 1347071 | yeast expressing A-beta42, growth rescue, OD600, 48 h; response scale: 0% DMSO, 100% iron-clioquinol control | 0.063% of 410,000 active; also: nearly all actives have a fitted effect of over 55% in size
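Yeast A-beta toxicity model in growth medium with pinned compounds, 48 h at 30 C; growth read as absorbance at 600 nm. Normalized to FeCl3/clioquinol equimolar mix (positive) and DMSO (negative).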
An asterisk follows results filed as active; i = inactive; ? = inconclusive; . = no result given; [ ] = remark or other dose. Compounds with a hit are over-represented: about 2.1% of the library has one in this group of screens. Unless noted, calls follow the shape of the dose curve; as a rule, active = well fitted curve in the direction sought with a large enough effect; inconclusive = small, poorly fitted or top-dose-only effect, or another doubt; inactive = no such curve, though single readings can be large; an effect the other way counts as inactive or inconclusive. Potency is read from the fitted curve at half-maximal effect.

SMILES	TDP43 rescue	aSyn rescue	FUS suppressor	TSG101-PTAP inh	Abeta yeast res
Cc1oc(-c2ccccc2F)nc1CS(=O)(=O)CC(=O)N1CCN(c2ccccc2)CC1	12%	1%	i	-3%	i
O=C(O)c1ccc(Nc2nc(-c3ccccc3)nc3ccccc23)cc1	22µM*	-18%	i	-7%	i
Clc1cccc(-n2ncc3c(NC4CCCCC4)ncnc32)c1	16µM*	.	i	.	i
CCOc1cc(C(c2c(C)[nH][nH]c2=O)c2c(C)[nH][nH]c2=O)ccc1OC(=O)c1cccc([N+](=O)[O-])c1	-19%	0%	35µM*	-3%	i
Cc1ccc(Cl)cc1N1CCN(C(=O)COCc2cc(-c3ccc4c(c3)OCO4)on2)CC1	?	.	i	.	i
O=C(COc1ccc([N+](=O)[O-])cc1)N1CCC(c2nc3ccccc3s2)CC1	0%	.	i	.	i
Cc1ccc(NC(=O)COc2ccc(Cl)cc2Cl)cc1S(=O)(=O)N1CCOCC1	14µM*	8%	i	-2%	i
COc1ccccc1-c1cc2ccccc2[nH]1	16µM*	-16%	i	0%	i
Cc1cc(Cl)ccc1NS(=O)(=O)c1ccc2c(c1)CC(C)N2C(=O)C1CCC1 (configuration not stated)	?	.	?	.	i
Cc1ccc(CNC(=O)c2ccc(-c3nc(CN4CCc5ccccc54)c(C)o3)cc2)cc1	16%	0%	i	.	i
CC(C)(C)c1cc(NC(=O)COC(=O)c2ccccc2)n(-c2ccccc2)n1	?	5%	i	.	i
N/C(=N\OC(=O)c1ccc(Cl)cc1Cl)c1ccc(Cl)cc1	10%	-42%	i	-3%	i
O=C(CSc1nc2ccccc2nc1Cc1ccc(Cl)cc1)N1CCN(c2ccccc2)CC1	5%	.	i	.	i
O=C1C2C3C=CC(C3)C2C(=O)N1CN(Cc1ccccc1)CN1C(=O)C2C3C=CC(C3)C2C1=O (configuration not stated)	5.6µM*	6%	i	-2%	i
CCCC1CCC2(CCCN2CCOC(=O)Nc2ccc(OC)cc2)CC1 (configuration not stated)	.	.	i	.	.
N#CC1(c2ccccc2)CCCN1C(=O)c1ccccc1Cl (configuration not stated)	20%	5%	i	1%	i
O=C(Oc1ccc(O)cc1)C12CC3CC(CC(C3)C1)C2	14µM*	11%	i	-1%	i
CCOC(=O)c1c(/N=C/C2=C(O)CCCC2=O)sc(C)c1C	-11%	1%	i	0%	i
Cc1ccc(C)c(NC(=O)Cn2cc(S(=O)(=O)N3CCCC3)c(S(=O)(=O)N3CCCC3)c2)c1	22%	.	?	.	i
CC(C)c1ccc(NC(=O)CSC2=Nc3ccccc3C3=NC(CCC(=O)NCc4cccs4)C(=O)N23)cc1 (configuration not stated)	4%	.	i	.	i
Cc1ccc(N2CCN(C(=O)c3cccc([N+](=O)[O-])c3)CC2)cc1Cl	13µM*	7%	i	-5%	?
Fc1ccc2nc(Nc3ccccc3)sc2c1	16µM*	-11%	i	1%	?
Cc1ccc2nc(/C(C#N)=C/c3ccc(-c4cccc(Cl)c4)o3)[nH]c2c1	2µM*	.	i	.	i
CC(C)C(c1nnnn1C1CCCC1)N1CCCc2ccccc21 (configuration not stated)	16µM*	3%	i	1%	i
Cc1cccc(N2CCN(C(=O)c3c(C)oc4ncnc(N5CCCCC5)c34)CC2)c1C	35µM*	.	i	.	i
SMILES	TDP43 rescue	aSyn rescue	FUS suppressor	TSG101-PTAP inh	Abeta yeast res
O=C(Nc1nc2ccccc2s1)C1c2ccccc2Oc2ccccc21	10µM*	-15%	i	-2%	i
O=c1[nH]c2c(-c3nc(-c4ccc(Cl)cc4)cs3)c(O)cn2c2ccccc12	.	-1%	.	.	.
O=C(CN1C(=O)c2ccccc2C1=O)NCCc1c[nH]c2ccc(Cl)cc12	18%	2%	i	1%	i
CCCC[C@H]1C2CC(OC(=O)Nc3cccc(Cl)c3)C(C2)[C@H]2CCCCN21 (some centres not stated)	.	.	i	.	.
CSc1nccc(N2CCN(c3ccc(F)cc3)CC2)n1	-8%[0.397 µM]	6%	i	-4%	i
COc1ccc(Cl)cc1NC(=O)CN(C)C(=O)/C=C/c1ccco1	28µM*	5%	i	-3%	i
COCCCNc1nc2ccccc2nc1NS(=O)(=O)c1ccc(Cl)cc1	-10%	-22%	i	-7%	i
COc1ccc(N2CC(NC(=O)C3CC3)CC2=O)cc1OC (configuration not stated)	14%	.	i	.	i
COc1cc(C(=O)N2CCc3c([nH]c4ccccc34)C2c2ccc(C)cc2)cc(OC)c1OC (configuration not stated)	2%	.	14µM*	.	i
Cc1[nH]n(-c2ccccc2)c(=O)c1/C=N/N1C(=O)c2cccc3cccc(c23)C1=O	18µM*	?	i	-4%	?
Brc1ccc(C2C=Cc3ccccc32)cc1 (configuration not stated)	.	-12%	.	.	.
CCc1ccc(Nc2ncnc3sc4c(c23)CCCC4)cc1	20µM*	0%	i	.	i
S=c1[nH]nc2ccc3ccccc3n12	13µM*	0%	i	.	i
CCOC(=O)c1sc(Nc2ccc(Br)cc2)nc1C	16µM*	0%	i	-1%	i
COc1ccccc1NC(=O)Nc1nc(CC(=O)NCc2c(F)cccc2F)cs1	22%	0%	i	0%	i
O=C1CCCN1CCCN=c1c([N+](=O)[O-])nn(-c2ccc(Cl)cc2)n1O	14µM*	-1%	?	2%	i
C[C@H](CO)N1C[C@H](C)[C@@H](CN(C)Cc2ccc(Oc3ccccc3)cc2)Oc2cc(Br)ccc2S1(=O)=O	19%	-9%	?	.	i
COc1ccc(NC(=O)CN(C)C(=O)c2cc3c(s2)CCC3)cc1	8%	1%	i	-8%	i
COc1ccccc1CNC(=O)COc1ccccc1C	?	-1%	i	-9%	i
CC(=O)N1CCc2cc(Br)cc(S(=O)(=O)NCCc3cccc(C)c3)c21	4%	.	i	.	i
COc1cc(-c2ccno2)ccc1S(=O)(=O)N1CCN(c2ccc(F)cc2)CC1	25%	.	i	.	i
CCCN1CCN(CCNC(=O)Nc2cc(C)ccc2OC)CC1	13%	.	i	.	i

Screens (PubChem)
